# Only some compounds are listed: those with a hit (about 19% of all), similar ones and a draw of the others.
# HT1080NT lethal – kills 2HG-producing HT-1080-NT fibrosarcoma cells | 1.6% of 360,000 active | HT-1080-NT fibrosarcoma viability, CellTiter-Glo ATP luminescence, 48 h | Potency, µM (titrated, usually from 46.1 µM), usual class: cytotoxic;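 also: NT is the 2HG producing partner of a matched IDH1 knockdown line; nearly all actives have a fitted effect of over 55% in size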
#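 Fibrosarcoma NT cells, 750 per well in 5% FBS RPMI, were exposed to compound for 48 hours. Viability: CellTiter-Glo luminescence.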
# TDP1 cell noCPT – qHTS for Inhibitors of human tyrosyl-DNA phosphodiesterase 1 (TDP1): qHTS in cells in absence of CPT; DT40 Tdp1-/- hTDP1 cells, no CPT, ATP luminescence, 48 h; Potency, µM (series often up to 46.2 µM), most hits filed as inhibitors; 15% of 420,000 active; also: nearly all actives have a fitted effect of over 55% in size
#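 Luminescent ATP content (CellTiter-Glo) served as the growth readout. Knockout chicken DT40 cells expressing human TDP1 were exposed to compounds without camptothecin for a minimum 48 hr at 37 °C.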
# ELG1 repair inh – blocks ELG1-dependent DNA repair in HEK293T cells; 2.3% of 330,000 active; Potency, µM (titrated, usually from 46.1 µM), hits mostly inhibitors; HEK293T ELG1-luciferase reporter, luminescence, 16 h; DNA damage induced by 5-fluorouridine; also: nearly all actives have a fitted effect of over 55% in size
#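 DMSO vehicle served as the neutral condition. Each well held 2,000 cells given 5-fluorouridine plus compound; after 16 hr at 37 °C/5% CO2, ONE-Glo was added and luciferase measured 30 min later.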
# HT1080 IDH1KD tx – toxicity to HT-1080 IDH1 knockdown cells (counter line); HT-1080 IDH1 knockdown viability, ATP luminescence, 48 h; Potency, µM (highest dose often 46.1 µM), usual class: cytotoxic; 2% of 360,000 active
#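 In this qHTS, HT-1080 cells depleted of IDH1 are exposed for 48 h at 37 °C to compound titrations. Toxicity is scored from CellTiter-Glo luminescence, with DMSO as full viability and medium alone as none.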
# IL-1B inflam inh – blocks inflammasome-driven IL-1 beta release. THP-1 LPS/ATP IL-1B secretion, AlphaLISA, 16 h; stronger effect = lower value. activity change, % at 57.5 µM. 4.7% of 360,000 active. AID 743279; in the data active = activity change below about -50%; inconclusive = mostly about -30% to -49%
#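 THP-1 cells pretreated 1 hr with compounds (up to 57.5 uM final), then stimulated with LPS (250 ng/mL final) plus ATP (1.25 mM final); secreted IL-1B measured by AlphaLISA after 16 hr, decreased signal indicating inhibition.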
# DT40 TDP1 CPT – growth inhibition of DT40 Tdp1-/-;hTDP1 cells with camptothecin (screen for TDP1 inhibitors) | chicken DT40 Tdp1-/-;hTDP1 cells + 20 nM CPT, ATP luminescence, 48 h | Potency, µM (top dose mostly 46.2 µM), hits mostly inhibitors | 12% of 420,000 active | AID 686979; also: nearly all actives have a fitted effect of over 55% in size
#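 Chicken DT40 Tdp1-/- cells complemented with human TDP1, 400 cells/well, exposed to compounds plus 20 nM camptothecin for at least 48 h at 37 C; viability read as ATP content by CellTiter-Glo luminescence.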
# Hits are given with their value; 0 = inactive; ? = inconclusive; - = no result shown. Unless noted, calls follow the shape of the dose curve; as a rule, active = well fitted curve in the direction sought with a large enough effect; inconclusive = small, poorly fitted or top-dose-only effect, or another doubt; inactive = no such curve, though single readings can be large; an effect the other way counts as inactive or inconclusive.
SMILES,HT1080NT lethal,TDP1 cell noCPT,ELG1 repair inh,HT1080 IDH1KD tx,IL-1B inflam inh,DT40 TDP1 CPT
CCc1nc(SCC(=O)N2c3ccccc3Sc3ccccc32)c2ccccc2n1,0,15µM,0,0,?,?
CC1(C)COC(Cn2c3ccccc3c3ccccc32)O1 (stereo unspecified),0,?,0,23µM,0,?
CCN(CC)C(=O)c1cccc(-c2csc(C(O)c3cccc(Cl)c3)n2)c1 (stereo unspecified),?,16.4µM,-,?,0,?
COCc1c(C(=O)N2CCCCCC2)cnn1-c1nccc(-c2cccs2)n1,-,0,-,-,-,0
Cn1c(=O)c2c(-c3ccccc3)n(-c3ccccc3S)cc2n(C)c1=O,0,0,-,0,0,0
Cc1ccc(C)c(CSc2nnc(C)c(=O)n2N)c1,0,0,0,0,0,0
CCc1cccc(C)c1NS(=O)(=O)c1ccc(-n2cccn2)cc1,-,26µM,-,-,-,16µM
O=C(O)c1cccc(CN2C(=O)S/C(=C/c3ccccc3[N+](=O)[O-])C2=O)c1,0,?,0,?,-82.0,0
COC(=O)c1ccc(CSc2nc3sc4c(c3c(=O)n2C)CCCC4)o1,0,?,0,?,0,?
COc1ccc(C2=C/C(=C\c3ccccc3OC(C)=O)C(=O)O2)cc1,0,15µM,0,0,0,21µM
CCOC(=O)C1CCCN(C(=O)Cn2ncc3c(C)n(Cc4ccccc4F)c(C)c3c2=O)C1 (stereo unspecified),-,18µM,-,-,-,26µM
CCN(CC(=O)Nc1c(F)cccc1F)C(=O)C1CCN(S(=O)(=O)c2ccccc2C(=O)OC)CC1,0,0,-,0,0,0
COC(=O)[C@H](CC(C)C)N(Cc1ccccc1)S(=O)(=O)N(Cc1ccccc1)[C@@H](CC(C)C)C(=O)OC,0,11.6µM,0,0,0,20.6µM
O=C(Nc1ccn(CCCNCc2ccc3c(c2)OCO3)c(=O)n1)OCc1ccccc1,0,?,-,0,0,0
COc1cc2cc[n+](Cc3ccc([N+](=O)[O-])cc3)cc2cc1OC,0,?,0,0,0,18µM
O=C(Nc1ccccc1OC(F)F)c1ccc(S(=O)(=O)N2CCOCC2)cc1,0,0,0,0,0,0
Nc1nc(CSc2ccc(Cl)cc2)nc(N2CCCCC2)n1,0,0,0,0,-58.9,0
O=C(NC1CCCCC1)C(c1ccncc1)N(Cc1ccc(F)cc1)C(=O)c1ccccn1 (stereo unspecified),0,0,0,0,0,0
CC(C)C(O)(c1ccccc1)C(CN1CCOCC1)c1ccccc1 (stereo unspecified),0,?,0,0,0,?
N#C/C(=C\c1ccc(N2CCCCC2)o1)C(N)=O,0,0,?,0,0,0
COc1cccc(NC(=O)COC(=O)/C=C/c2c(C)nn(-c3ccccc3)c2C)c1,0,?,?,0,0,?
CC(=O)c1cccc(OC(=O)c2cc(S(=O)(=O)N3CCOCC3)ccc2N2CCCC2)c1,0,?,9.2µM,0,0,?
COc1ccccc1C(C)NS(=O)(=O)c1cccs1 (stereo unspecified),-,-,0,-,-,-
O=C(Cn1nc(C(=O)O)c2ccccc2c1=O)Nc1cccc(S(=O)(=O)N2CCCC2)c1,0,0,0,0,0,0
CC(C)n1c(=O)c2oc3ccccc3c2n(CC(=O)Nc2ccccc2Cl)c1=O,-,?,-,-,-,0
CS(=O)(=O)c1ccc(Nc2nc(C(N)Cc3ccc(Cl)cc3)cs2)cc1 (stereo unspecified),14.6µM,16.4µM,-,?,?,11.6µM
O=C(NNc1cccc(Cl)n1)Nc1ccc(Cl)cc1,0,0,0,0,0,?
COc1ccc(-c2cc(C(=O)Nc3c(C)nn(Cc4ccc(C)cc4)c3C)no2)cc1OC,-,0,-,-,-,?
Cc1ccc(C)c(OCc2cc(C(=O)NC(c3ccccn3)C(F)(F)F)no2)c1 (stereo unspecified),0,?,-,0,?,?
COc1ccc(/C=C2\N=C(C)N(c3ccc4ccccc4c3)C2=O)cc1OC,0,5.8µM,0,0,0,?
